PAFAH2 inh: inhibitors of human PAFAH2 | Q99487 | inhibition, % at 3.39 µM | recombinant PAFAH2, FP-rhodamine activity probe, fluorescence polarization | 340,000 tested, 0.99% active;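 active = inhibition above the mean over all tested compounds plus 3 SD, cut at about 30% in these data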;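 note: inhibitors block probe labeling of enzyme so polarization drops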
Fam108B counter: Fam108B inhibition, counter-screen for RBBP9 inhibitors. 300,000 tested, 0.33% active. inhibition, % at 9.51 µM. recombinant Fam108B, FP-Rh probe fluorescence polarization. AID 1947;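 active = inhibition above the screen mean inhibition plus 3 SD, computed separately per campaign, cut at about 18% in these data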;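 note: inhibitors lower polarization as less probe binds the enzyme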
PAFAH1B3 inh: inhibitors of human PAFAH1B3; recombinant PAFAH1B3, FP-rhodamine probe, fluorescence polarization; inhibition, % at 3.39 µM; 340,000 tested, 0.28% active; AID 492972;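 active = inhibition above the screen-wide average of all tested compounds plus 3 SD, cut at about 25% in these data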
pPAFAH inh: pPAFAH (human) enzyme inhibition | recombinant pPAFAH, FP-rhodamine probe fluorescence polarization | Q13093 | 330,000 tested, 1.5% active | inhibition, % at 3.39 µM;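 active = inhibition above the mean inhibition across the screen plus 3 SD, cut at about 25% in these data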;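 note: inhibitors block binding of the rhodamine activity-based probe so polarization drops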
PAFAH1B2 FP inh: inhibitors of human PAFAH1B2 | inhibition, % at 3.39 µM | P68402 | recombinant PAFAH1B2, FP-rhodamine activity probe, fluorescence polarization | AID 492953 | 340,000 tested, 1.2% active;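 active = inhibition above the mean of all tested compounds plus 3 SD, cut at about 24% in these data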
Target sequence (P68402 whole entry, looked up): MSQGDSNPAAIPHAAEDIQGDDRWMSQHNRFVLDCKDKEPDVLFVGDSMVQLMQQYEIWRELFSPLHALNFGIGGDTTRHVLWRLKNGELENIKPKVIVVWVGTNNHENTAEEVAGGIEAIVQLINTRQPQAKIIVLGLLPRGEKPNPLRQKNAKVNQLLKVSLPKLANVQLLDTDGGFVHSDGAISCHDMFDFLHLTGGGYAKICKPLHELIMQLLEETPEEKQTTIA
PME-1 primary: PME-1 (human) inhibition; Q9Y570; recombinant PME-1, FP-Rh probe fluorescence polarization; inhibition, % at 5.9 µM; 320,000 tested, 0.53% active;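 active = inhibition above the campaign mean of all compounds plus 3 SD, cut at about 26% in these data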;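 note: competitive labeling of PME-1 active site by serine hydrolase directed probe; inhibitors block probe labeling so polarization falls and inhibition rises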
Target sequence (Q9Y570 whole entry, looked up): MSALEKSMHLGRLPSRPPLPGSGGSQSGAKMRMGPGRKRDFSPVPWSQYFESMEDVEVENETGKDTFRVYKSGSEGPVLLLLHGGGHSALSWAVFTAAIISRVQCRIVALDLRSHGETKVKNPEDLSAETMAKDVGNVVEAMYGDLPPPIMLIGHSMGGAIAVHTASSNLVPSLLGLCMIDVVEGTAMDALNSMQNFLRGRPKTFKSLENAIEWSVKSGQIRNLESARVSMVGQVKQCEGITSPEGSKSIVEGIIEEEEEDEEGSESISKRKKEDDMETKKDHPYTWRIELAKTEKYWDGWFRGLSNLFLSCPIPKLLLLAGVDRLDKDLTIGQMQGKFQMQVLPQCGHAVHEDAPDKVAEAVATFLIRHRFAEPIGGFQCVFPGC
A number is an active result; i = inactive; nt = no result given. In the library only some 2.9% were active in any assay of this set; here they are far more common.

SMILES	PAFAH2 inh	Fam108B counter	PAFAH1B3 inh	pPAFAH inh	PAFAH1B2 FP inh	PME-1 primary
Cc1ccc(-n2nc3cc(C)c(N)cc3n2)cc1	i	i	i	i	i	i
Cc1[nH]c2ccccc2c1/C=N/Nc1nc(Nc2ccccc2)nc(N2CCOCC2)n1	i	i	i	i	i	38.8
Nc1ccc(C(=O)O)cc1[N+](=O)[O-]	i	i	i	i	i	i
O=C1NC(=Nc2ccccc2)SC1Cc1ccccc1 (stereo not given)	nt	i	nt	i	nt	i
O=C(NCCSCc1ccc(Cl)cc1)c1cccs1	i	i	i	i	25	i
CS(=O)(=O)c1ccc2c(c1)sc1nc(=O)c(/C=C3/C=CC(=O)C(O)=C3)c(N)n12	58	i	28	i	53	i
Cc1cccc(Oc2nc(CN3CCOCC3)nc3sc4c(c23)CCCC4)c1	i	i	i	31	i	i
O=c1[nH]c(CSc2nc3ccccc3s2)nc2ccccc12	i	i	i	i	30.6	i
COc1cc(F)ccc1CN1CCC(n2nccc2NC(=O)C2CCOC2)CC1 (stereo not given)	i	i	i	i	i	i
O=C(Cc1ccc(Br)cc1)N1CCN(C(=O)c2ccccc2)CC1	i	nt	i	i	i	i
CC(=O)Nc1ccc(N/C=C/C(=O)c2ccco2)cc1	i	i	i	i	i	i
C=CCn1c(SCc2nc3sc(C(=O)O)c(C)c3c(=O)[nH]2)nnc1-c1ccc(C(C)(C)C)cc1	i	i	i	26	i	i
Cc1cccc(CS(=O)(=O)Cc2ccc(C(=O)NCc3ccco3)o2)c1	i	i	i	24.8	i	i
COc1ccc(NC(=O)CN2C(=O)NC3(CCCC3)C2=O)cc1OC	i	i	i	i	i	i
Cc1ccc(C(=O)O/N=C(\c2ccccc2)c2ccncc2)cc1	nt	i	nt	i	nt	i
NS(=O)(=O)c1ccc(N/C=C\C(=O)c2ccc(F)cc2)cc1	i	i	i	i	i	i
O=C(Nc1ccccc1C(F)(F)F)c1cc(S(=O)(=O)N2CCC3(CC2)OCCO3)ccc1F	i	i	i	i	24	i
COc1ccc(CNC(=O)COC(=O)c2n[nH]c3ccccc23)cc1	i	i	i	i	i	i
CCOc1cc(NS(=O)(=O)c2ccccc2)c(OCC)cc1NC(=O)c1ccco1	i	i	i	31	i	i
O=C(CNC(=O)c1cccs1)OCc1ccc(Cl)cc1	i	i	i	i	i	i
CO/N=C(/CS(=O)Cc1ccc(Cl)cc1)c1ccc(Cl)cc1 (stereo not given)	i	i	i	27	i	i
CCOc1cc(/C=N/N=C2/NC(=O)C(CC(=O)O)S2)ccc1OCc1ccccc1Cl (stereo not given)	i	i	i	26	i	i
Cc1cc(C)c(NC(=O)COC(=O)Cc2cccs2)c(C)c1	i	i	i	26	i	i
O=C1SC(SCc2ccccc2)=N/C1=C\c1ccco1	i	i	i	33	i	i
O=C(OCC(=O)N1CCOCC1)c1ccc2c(c1)OCCO2	i	i	i	i	i	i
SMILES	PAFAH2 inh	Fam108B counter	PAFAH1B3 inh	pPAFAH inh	PAFAH1B2 FP inh	PME-1 primary
N#CC1(NC(=O)COC(=O)c2cc(O)c3ccccc3c2O)CCCCC1	i	i	50	i	i	i
COc1ccc(S(=O)(=O)N2CCN(CCOc3ccc(Br)cc3)CC2)cc1OC	i	nt	i	i	i	i
CCOC(=O)N1CCN(c2ncnc3c2[nH]c2ccc(OC)cc23)CC1	i	i	i	i	i	i
COc1ccc(S(=O)(=O)N2CCOCC2)cc1NC(=O)CN1CCCCCC1	i	i	i	i	i	i
COc1cc2c(c(OC)c1OC)-c1ccc(OC)c(=O)cc1[C@@H](NC(C)=O)CC2	i	i	i	i	i	i
CC(Sc1ncn[nH]1)C(=O)c1c(N)n(C)c(=O)n(C)c1=O (stereo not given)	i	nt	i	i	i	i
CCOc1ccccc1C(=O)N[C@H](C(=O)OCc1csc(CC(=O)Nc2ccc(C)cc2)n1)C(C)C	i	nt	i	33	i	nt
CCCCOC(=O)Oc1ccc2c(=O)c(Oc3cc(C)cc(C)c3)coc2c1	i	i	i	i	i	i
CN1c2ccccc2C(C)(C)[C@]12C=Cc1cc(O)ccc1O2	i	i	i	i	i	i
O=C(CN1CCN(S(=O)(=O)c2ccc(Br)cc2)CC1)N/N=C/c1cccs1	i	i	i	i	i	i
CN(c1ccccc1)c1ccc(/C=C(/CCC(=O)O)c2nc3ccccc3s2)cc1[N+](=O)[O-]	41	nt	i	nt	94	nt
CSc1ccc(C2C(C#N)=C(N)Oc3c2ccc(=O)c2c(C)oc(C)c32)cc1 (stereo not given)	i	i	i	31	i	i
CC(=O)c1ccc(NC(=O)COC(=O)c2ccccc2Sc2ccccc2C#N)cc1	i	i	i	i	i	i
O=C(CN1CCN(S(=O)(=O)c2ccc(Br)cc2)CC1)c1ccc(O)c(O)c1	i	i	i	i	29	i
Cc1ccc(N2CCN(C(=O)c3nn(C)c4c3CS(=O)(=O)c3ccccc3-4)CC2)c(C)c1	i	i	i	i	i	i
O=C(O)CC/C(=C\c1cc([N+](=O)[O-])ccc1Cl)c1nc2ccccc2s1	i	i	i	i	i	i
O=C1C2CCCCN2C(=O)N1CCCCN1CCN(c2cccc(Cl)c2)CC1 (stereo not given)	i	i	i	25	i	i
CN(C)c1ccsc1C(=O)NNS(=O)(=O)c1ccc(Cl)cc1	i	i	i	i	32	i
CCOc1ccc(-n2cc(-c3ccccc3)c3c(SC(C)C(=O)OC)ncnc32)cc1 (stereo not given)	i	i	i	30.3	i	i
COc1cc(OC)cc(C(=O)OCC(=O)Nc2cccc(C(C)=O)c2)c1	i	i	i	i	i	i
N#CCSc1nc2c(cc1C#N)CCCCCC2	i	i	i	i	i	44
O=C(O)CC/C(=C\c1ccc(N2CCCC2)c([N+](=O)[O-])c1)c1nc2ccccc2s1	i	i	i	i	103	40
Cc1nn(Cc2ccccc2)c(Cl)c1/C=C/C(=O)OC(C)C(=O)N1CCCC1 (stereo not given)	i	i	i	i	i	i
CCc1ccc(NC(=O)Nc2cccs2)cc1	i	i	i	i	i	34
O=S(=O)(c1ccc(Cl)cc1)N1CCN(CCc2ccccc2)CC1	i	i	i	i	28	i
O=C(O)C(Cc1ccccc1-c1ccccc1)C(=O)O	i	i	i	i	27	i
